# SRC1 inh = inhibits human SRC1 coactivator. inhibition, % at 3.6 µM. Q15788. HEK293 GAL4-SRC1 luciferase reporter, luminescence. 0.12% of 360,000 active. AID 588354;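 active = inhibition above the campaign mean plus 3 SD, with each screening campaign given its own cutoff, cut at about 60% in these data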;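 note: 0% = DMSO treated cells and 100% = gossypol at 36 µM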
# COUP-TFII inh = NR2F2 (human) inhibition, primary screen | HEK293T NGFI-A luciferase reporter, luminescence | inhibition, % at 8.6 µM | 0.7% of 370,000 active;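 active = inhibition above a per-plate cutoff, mean inhibition of test wells between control levels plus 3 SD, cut at about 38% in these data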;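 note: cells cotransfected with COUP-TFII expression vector driving the NGFI-A reporter; 0% = median of COUP-TF2 test wells and 100% = reporter-only cells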
# LRH-1 inv ag = suppresses constitutive activity of human LRH-1. O00482. HEK293T StAR-luciferase reporter, LRH-1 transfected, 24 h. inhibition, % at 3.6 µM. 0.13% of 360,000 active. AID 602396;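 active = inhibition above the mean inhibition of all tested compounds plus 3 SD, cut at about 73% in these data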;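 note: 0% = DMSO wells and 100% = reporter-only cells lacking LRH-1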
# Target sequence (O00482 whole entry, looked up): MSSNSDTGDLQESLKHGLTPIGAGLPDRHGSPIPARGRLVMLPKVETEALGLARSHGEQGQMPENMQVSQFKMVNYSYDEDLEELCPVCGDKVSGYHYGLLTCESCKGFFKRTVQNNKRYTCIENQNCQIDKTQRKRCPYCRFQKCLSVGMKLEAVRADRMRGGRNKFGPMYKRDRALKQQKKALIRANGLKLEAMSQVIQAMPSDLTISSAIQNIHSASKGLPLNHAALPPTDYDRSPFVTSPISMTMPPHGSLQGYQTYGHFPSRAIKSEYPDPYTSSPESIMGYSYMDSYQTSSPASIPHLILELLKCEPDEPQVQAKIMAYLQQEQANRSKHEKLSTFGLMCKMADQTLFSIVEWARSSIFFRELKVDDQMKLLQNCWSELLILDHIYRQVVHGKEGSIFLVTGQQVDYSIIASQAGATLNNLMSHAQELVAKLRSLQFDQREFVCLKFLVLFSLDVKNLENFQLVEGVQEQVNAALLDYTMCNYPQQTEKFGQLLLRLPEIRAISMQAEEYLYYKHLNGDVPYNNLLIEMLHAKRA
# NCOA3 inh = human NCOA3 inhibition; 0.17% of 360,000 active; HEK293 GAL4-SRC3 luciferase reporter, luminescence; inhibition, % at 3.6 µM; AID 588352;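 active = inhibition above a per-campaign cutoff, the mean of all compounds plus 3 SD, cut at about 60% in these data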;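 note: 0% = DMSO-treated cells and 100% = gossypol-treated cells at 36 µM; higher means less SRC3-driven luciferase light from the GAL4 reporter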
# NCOA2 inhibitor = inhibits human steroid receptor coactivator 2; Q15596; HEK293 GAL4-SRC2 luciferase reporter, luminescence; inhibition, % at 9 µM; 0.17% of 370,000 active; AID 651957;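 active = inhibition above the mean inhibition of all tested compounds plus 3 SD, set per campaign, cut at about 52% in these data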;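 note: 0% = DMSO treated cells and 100% = cells given Gossypol at 36 µM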
# Gal4-VP16 ctr = inhibits VP16 reporter, flagging COUP-TFII antagonist hits. HEK293 Gal4-VP16 luciferase reporter, luminescence. 25% of 2,500 active. shares compounds with COUP-TFII inh. inhibition, % at 8.5 µM. AID 687007; in the data active = inhibition above about 13%
# COUP-TFII conf = confirmation of human COUP-TFII (NR2F2) inhibitors. shares compounds with COUP-TFII inh. HEK293 NGFI-A luciferase reporter, luminescence. inhibition, % at 8.5 µM. 45% of 2,500 active. AID 687008;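 active = mean inhibition over three repeats above a set limit taken from the earlier primary screen, cut at about 38% in these data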;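 note: 100% = cells given the luciferase reporter alone without the COUP-TF2 vector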
# The depositor's hits bear a star; . = not tested or not shown; ! = not confirmed by another sample. In the library only some 0.84% were active in any assay of this set; here they are far more common.
SMILES,SRC1 inh,COUP-TFII inh,LRH-1 inv ag,NCOA3 inh,NCOA2 inhibitor,Gal4-VP16 ctr,COUP-TFII conf
CCc1ccccc1NC(=O)Cn1cccc1C1=NC(c2ccccc2)CO1 (centres undefined),-28,20,3,-3,0,.,.
C#CCNC(=O)C[C@@H]1C(=O)N2CCCC3=C2[C@@]1(C(=O)OCC)CCC3,.,-13,.,.,-12,.,.
CCOC(=O)[C@]12CCCC3=C1N(CCC3)C(=O)[C@@H](CC(=O)NCc1cccc3ccccc13)C2,.,-2,.,.,-4,.,.
Oc1ccc(CCNc2ncnc3ccc(Cl)cc23)cc1,64*,80*,47,58,37,7,64*
CCc1cc2c(nc1CC)CCCN2S(=O)(=O)c1ccc(OC)cc1,.,28,.,.,12,.,.
O=C(N/N=C/c1ccco1)C1CC1c1ccccc1 (centres undefined),11,-23,3,-1,-1,.,.
Cn1nc(C(F)(F)F)c(C#N)c1N1CCN(c2ccc(F)cc2)CC1,43,45*,4,50,41,11,31
NC(=O)N/N=C\c1cc(Br)ccc1O,-7,-26,18,-1,-4,.,.
COc1ccc(S(=O)(=O)Nc2cc(Sc3ncn[nH]3)c(O)c3ccccc23)cc1,.,67*,.,.,61*,13*,20
CC(=O)c1cccc(NC(=O)c2ccc(CN3CCc4ccccc4C3)cc2)c1,27,19,9,0,-13,.,.
CCCCCc1cc(O)c2c(C)cc(=O)oc2c1,-2,41*,3,18,7,-20,-3
COc1cccc(NS(=O)(=O)c2ccc3c(c2)N(C(C)=O)CCS3)c1,-1,-1,-3,-1,9,.,.
COc1ccc(C2CC(=O)C(c3ccc(C(F)(F)F)cc3)=CN2Cc2ccccc2)cc1 (centres undefined),.,17,.,.,18,.,.
COc1ccc(CCNC(=O)c2c(N)[nH]c(C(=O)c3ccccc3)c2-c2ccc(N(C)C)cc2)cc1,.,44*,.,.,.,-20,3
O=C(c1cc(COc2ccc(F)cc2Cl)on1)N1CCC(c2ccncc2)CC1,1,39*,17,13,11,-10,26
CC(C)(C)c1ccc(C(=O)c2c[nH]c(C(=O)NCc3cccnc3)c2)cc1,-13,-29,3,-34,7,.,.
COC(=O)N1Cc2ccnnc2CC1c1ccccc1-c1ccccc1 (centres undefined),.,8,.,.,-9,.,.
CC(=O)CSc1ccc(-c2nc3cc(C)c(C)cc3[nH]2)cn1,21,54*,0,46,63*,2,29
COc1ccc(-c2nc3ccccc3n2Cc2ccc(C)cc2)cc1,-23,3,-7,-24,-16,.,.
CCCc1cc(-c2[nH]ncc2-c2ccc3c(c2)OCCCO3)c(O)cc1OC,.,-6,.,.,-32,.,.
COCCNC(=O)C1(C)CCCN(Cc2sc(C)nc2C)C1 (centres undefined),-49,-5,14,-18,-14,.,.
COc1ccc(CCNC(=O)c2ccc(Cl)c(S(=O)(=O)N3CCCC3)c2)cc1,0,41*,10,13,-29,-4,20
CCC(=O)Nc1cc(SCCO)cc([N+](=O)[O-])c1,10,31,-1,0,-9,.,.
O=C(NCCNc1ccnc2cc(Cl)ccc12)c1ccccc1F,19,55*,20,-4,16,-8,36
CS(=O)(=O)N1CCc2cc(-c3csc(NC(=O)Cc4cccs4)n3)ccc21,11,66*,43,30,-8,-4,35
Cc1cc(SCC(=O)c2ccccc2)n2nc(C)nc2n1,-2,45*,21,-7,3,13*,32
Nc1ccc(-c2ncc(-c3ccccc3)o2)cc1,21,79*,34,15,80*,72*,62*
Cc1[nH]c2ccccc2c1/C=N/Nc1nncn1N,-33,92*,-21,-34,17,-70,-35
